From PubChem BioAssay (NCI)
Compounds without any hit were thinned out: in the full panel of roughly 83,000, 20% have a hit.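 Method: cells in 96-well plates; compound added at one concentration; 48 h incubation; percent growth measured; values under 10 scored active.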 Calls of active or inactive are those of the source.

How the values were obtained:
Assay in all cases: NCI-60 one-dose screen, 48 h (100 = growth as untreated, 0 = no growth, -100 = all killed)
Conditions in all cases: 10 µM unless noted
HCT-15 colon = system: HCT-15 colon
HT29 colon = system: HT29 colon
SNB-75 CNS = system: SNB-75 CNS
SNB-19 CNS = system: SNB-19 CNS
U251 CNS = system: U251 CNS
PC-3 prostate = system: PC-3 prostate
SK-MEL-5 melanoma = system: SK-MEL-5 melanoma
UACC-62 melanoma = system: UACC-62 melanoma
LOX IMVI melanoma = system: LOX IMVI melanoma
SK-MEL-28 melanoma = system: SK-MEL-28 melanoma
SK-MEL-2 melanoma = system: SK-MEL-2 melanoma
EKVX NSCLC = system: EKVX NSCLC
SN12C renal = system: SN12C renal
UO-31 renal = system: UO-31 renal
TK-10 renal = system: TK-10 renal
ACHN renal = system: ACHN renal
CAKI-1 renal = system: CAKI-1 renal
A498 renal = system: A498 renal
CCRF-CEM leukemia = system: CCRF-CEM leukemia
MOLT-4 leukemia = system: MOLT-4 leukemia

Measured: growth

CC1=NN(c2nc(SCC(=O)Nc3nc4ccc(C)cc4s3)nc(-c3ccccc3)c2C#N)C(=O)C1
inactive: HCT-15 colon 105% | HT29 colon 104% | SNB-75 CNS 75.4% | SNB-19 CNS 97.3% | U251 CNS 102% | PC-3 prostate 97.1% | SK-MEL-5 melanoma 100% | UACC-62 melanoma 94.3% | LOX IMVI melanoma 101% | SK-MEL-28 melanoma 105% | SK-MEL-2 melanoma 111% | EKVX NSCLC 106% | SN12C renal 95.6% | UO-31 renal 67.8% | TK-10 renal 131% | ACHN renal 96.3% | CAKI-1 renal 87.3% | A498 renal 101% | CCRF-CEM leukemia 107% | MOLT-4 leukemia 99.8%

Fc1cccc(CNc2c3ccccc3nc3ccccc23)c1F
active: A498 renal -0.792%
inactive: HCT-15 colon 39.5% | HT29 colon 29.1% | SNB-75 CNS 78.8% | SNB-19 CNS 58.5% | U251 CNS 65.6% | PC-3 prostate 57.1% | SK-MEL-5 melanoma 83% | UACC-62 melanoma 75.7% | LOX IMVI melanoma 39.2% | SK-MEL-28 melanoma 96.9% | SK-MEL-2 melanoma 107% | EKVX NSCLC 62.9% | SN12C renal 49% | UO-31 renal 40.1% | TK-10 renal 89.2% | ACHN renal 30.6% | CAKI-1 renal 45.7% | CCRF-CEM leukemia 62.4% | MOLT-4 leukemia 28.4%

C=C1C(=O)O[C@H]2[C@H]1CC/C(COC(=O)NCc1ccc(Cn3c(=O)sn(CCI)c3=O)cc1)=C\CC[C@@]1(C)O[C@@H]21
active: TK-10 renal 0.429% | CAKI-1 renal 7% | CCRF-CEM leukemia -16.1% | MOLT-4 leukemia -6.69%
inactive: HCT-15 colon 41.1% | HT29 colon 39.8% | SNB-75 CNS 81.2% | SNB-19 CNS 97.2% | U251 CNS 73.3% | PC-3 prostate 75.6% | SK-MEL-5 melanoma 98.8% | UACC-62 melanoma 65.4% | LOX IMVI melanoma 35.1% | SK-MEL-28 melanoma 55.5% | SK-MEL-2 melanoma 73.9% | EKVX NSCLC 91% | SN12C renal 70.3% | UO-31 renal 68.3% | ACHN renal 27.7% | A498 renal 120%

CCCCC(=O)Nc1ncc(Cc2ccc(Cl)cc2)s1
inactive: HCT-15 colon 40.3% | HT29 colon 28.6% | SNB-75 CNS 46.5% | SNB-19 CNS 77.2% | U251 CNS 65.6% | PC-3 prostate 80.9% | SK-MEL-5 melanoma 80.3% | UACC-62 melanoma 49.6% | LOX IMVI melanoma 64.8% | SK-MEL-28 melanoma 74.2% | SK-MEL-2 melanoma 90.4% | EKVX NSCLC 72.2% | SN12C renal 74.6% | UO-31 renal 58.2% | TK-10 renal 84.8% | ACHN renal 81.8% | CAKI-1 renal 42.3% | A498 renal 70.6% | CCRF-CEM leukemia 76.4% | MOLT-4 leukemia 66.2%

COc1ccc(C(=O)Nc2ncc(Cc3ccc(F)cc3)s2)cc1
active: HT29 colon 9.92% | SK-MEL-5 melanoma -4.84% | A498 renal -12.4%
inactive: HCT-15 colon 11.5% | SNB-75 CNS 23.9% | SNB-19 CNS 31.2% | U251 CNS 28.6% | PC-3 prostate 27.6% | UACC-62 melanoma 30.1% | LOX IMVI melanoma 20% | SK-MEL-28 melanoma 48.7% | SK-MEL-2 melanoma 30.7% | EKVX NSCLC 38.4% | SN12C renal 25.1% | UO-31 renal 39.8% | TK-10 renal 63.7% | ACHN renal 28.3% | CAKI-1 renal 22.3% | CCRF-CEM leukemia 12.3% | MOLT-4 leukemia 14.8%

CCNc1cc(-c2cccc(OC(F)(F)F)c2)nc2ccc(N3CCCC3)cc12
inactive: SNB-75 CNS 82.3% | SNB-19 CNS 27% | PC-3 prostate 15.1% | UACC-62 melanoma 50.7% | LOX IMVI melanoma 11.3% | SK-MEL-28 melanoma 30.6% | EKVX NSCLC 17.1% | TK-10 renal 35.5% | CAKI-1 renal 30.6% | A498 renal 58.9% | CCRF-CEM leukemia 13.4%
active: HCT-15 colon 4.85% | HT29 colon 4.79% | U251 CNS -68.3% | SK-MEL-5 melanoma -64.3% | SK-MEL-2 melanoma 6.05% | SN12C renal 9.26% | UO-31 renal 5.13% | ACHN renal -12.7% | MOLT-4 leukemia 2.48%

CCOC(=O)/C=C1\S/C(=N\Nc2cc(=O)[nH]c3ccc(Cl)cc23)N(c2ccccc2)C1=O
active: CCRF-CEM leukemia 3.19%
inactive: HCT-15 colon 74.5% | HT29 colon 102% | SNB-75 CNS 87.5% | SNB-19 CNS 90.6% | U251 CNS 89.9% | PC-3 prostate 85.4% | SK-MEL-5 melanoma 98.9% | UACC-62 melanoma 89.4% | LOX IMVI melanoma 84.4% | SK-MEL-28 melanoma 101% | SK-MEL-2 melanoma 105% | EKVX NSCLC 100% | SN12C renal 93.1% | UO-31 renal 75.2% | TK-10 renal 107% | ACHN renal 91.6% | CAKI-1 renal 83.3% | A498 renal 115% | MOLT-4 leukemia 21%

COc1cc(/C=C\c2cc(/C=C\c3ccc(O)c(OC)c3)n(C(=O)COc3ccc(Cl)cc3Cl)n2)ccc1O
inactive: SNB-19 CNS 29% | U251 CNS 16.3% | PC-3 prostate 10.2% | SK-MEL-28 melanoma 26.6% | EKVX NSCLC 38.4% | TK-10 renal 20.5% | ACHN renal 18.7% | CAKI-1 renal 14.8% | A498 renal 17.6%
active: HCT-15 colon 9.52% | HT29 colon 2.93% | SNB-75 CNS 5.12% | SK-MEL-5 melanoma -12.9% | UACC-62 melanoma 5.87% | LOX IMVI melanoma 3.79% | SK-MEL-2 melanoma -4.36% | SN12C renal 8.09% | UO-31 renal 8.72% | CCRF-CEM leukemia 4.35% | MOLT-4 leukemia -0.332%

O=C(NCCCCNC(=O)OCc1ccc2c(Cl)cc(Cl)c(O)c2n1)OCc1ccc2c(Cl)cc(Cl)c(O)c2n1
inactive: HCT-15 colon 13% | HT29 colon 103% | SNB-75 CNS 24.6% | SNB-19 CNS 62.7% | PC-3 prostate 18.8% | UACC-62 melanoma 36.7% | LOX IMVI melanoma 14.4% | SK-MEL-28 melanoma 50.6% | SK-MEL-2 melanoma 29.6% | EKVX NSCLC 91.3% | SN12C renal 28.1% | UO-31 renal 37.2% | TK-10 renal 61.3% | ACHN renal 26.2% | CAKI-1 renal 13.1% | CCRF-CEM leukemia 18.3% | MOLT-4 leukemia 22.6%
active: U251 CNS 9.05% | SK-MEL-5 melanoma -46.4% | A498 renal -1.85%

CCCNC(=O)Oc1ccc(/C(=C(/C)Cc2ccc(OC)cc2)c2ccc(OCCCN(C)C)cc2)cc1
inactive: HCT-15 colon 70.3% | HT29 colon 25.7% | SNB-75 CNS 80.8% | SNB-19 CNS 88.8% | U251 CNS 63.5% | PC-3 prostate 74.4% | SK-MEL-5 melanoma 86.9% | UACC-62 melanoma 102% | LOX IMVI melanoma 73.4% | SK-MEL-28 melanoma 94.1% | SK-MEL-2 melanoma 96.5% | EKVX NSCLC 85.7% | SN12C renal 84% | UO-31 renal 60.6% | TK-10 renal 88.3% | ACHN renal 99.4% | CAKI-1 renal 101% | A498 renal 97.6% | CCRF-CEM leukemia 56.4% | MOLT-4 leukemia 33.1%

CC(C)(C)n1cc(-c2ccnc(NCCNS(=O)(=O)c3cccc(F)c3)c2)c(-c2ccccc2)n1
inactive: HCT-15 colon 62.5% | HT29 colon 41.4% | SNB-75 CNS 85.2% | SNB-19 CNS 89.3% | U251 CNS 67.5% | PC-3 prostate 80.3% | SK-MEL-5 melanoma 72.3% | UACC-62 melanoma 81.7% | LOX IMVI melanoma 85.1% | SK-MEL-28 melanoma 102% | SK-MEL-2 melanoma 105% | EKVX NSCLC 70.6% | SN12C renal 90.1% | UO-31 renal 67% | TK-10 renal 105% | ACHN renal 99.5% | CAKI-1 renal 90.4% | A498 renal 27.1% | CCRF-CEM leukemia 93.8% | MOLT-4 leukemia 74.4%

O=Nc1c(-c2c(O)[nH]c3ncccc23)[nH]c2ccccc12
active: A498 renal -11.7%
inactive: HCT-15 colon 33.9% | HT29 colon 102% | SNB-75 CNS 31.2% | SNB-19 CNS 96.4% | U251 CNS 67.3% | PC-3 prostate 67.7% | SK-MEL-5 melanoma 72.3% | UACC-62 melanoma 56.7% | LOX IMVI melanoma 44.5% | SK-MEL-28 melanoma 75.3% | SK-MEL-2 melanoma 14.7% | EKVX NSCLC 35.5% | SN12C renal 72.8% | UO-31 renal 10.6% | TK-10 renal 40.3% | ACHN renal 22.6% | CAKI-1 renal 12.4% | CCRF-CEM leukemia 64.8% | MOLT-4 leukemia 40.8%

CCOC(=O)C(=Cc1cccc(Br)c1)C(=O)OCC
inactive: HCT-15 colon 15.1% | HT29 colon 18% | SNB-75 CNS 13.2% | SNB-19 CNS 50.9% | U251 CNS 26.8% | PC-3 prostate 40.8% | SK-MEL-5 melanoma 50.3% | UACC-62 melanoma 44.2% | SK-MEL-28 melanoma 39.2% | SK-MEL-2 melanoma 31.7% | EKVX NSCLC 61.1% | SN12C renal 34.8% | UO-31 renal 52.4% | TK-10 renal 58.5% | ACHN renal 27.7% | CAKI-1 renal 59.4% | A498 renal 95.1% | CCRF-CEM leukemia 11.7% | MOLT-4 leukemia 16.6%
active: LOX IMVI melanoma -8.96%

O=C(OCc1ccc2c(Cl)cc(Cl)c(O)c2n1)n1cncn1
inactive: HCT-15 colon 19.3% | HT29 colon 72.6% | SNB-75 CNS 44.9% | SNB-19 CNS 30.5% | U251 CNS 16.3% | PC-3 prostate 42.5% | SK-MEL-5 melanoma 15.4% | SK-MEL-28 melanoma 35.5% | SK-MEL-2 melanoma 36.6% | EKVX NSCLC 26.4% | SN12C renal 37.2% | UO-31 renal 15.2% | TK-10 renal 61.7% | ACHN renal 25.3% | CAKI-1 renal 13.6% | A498 renal 64.9% | CCRF-CEM leukemia 24.2% | MOLT-4 leukemia 18.3%
active: UACC-62 melanoma -3.18% | LOX IMVI melanoma 9.57%

C=CCn1c(SCC(=O)Nc2ccc(C(=O)/C=C/c3ccc(Cl)cc3)cc2)nnc1-c1cc(-c2ccc(S(N)(=O)=O)cc2)nc2ccccc12
inactive: HCT-15 colon 96.5% | HT29 colon 97.4% | SNB-75 CNS 56% | SNB-19 CNS 81.4% | U251 CNS 71.2% | PC-3 prostate 71.8% | SK-MEL-5 melanoma 76.8% | UACC-62 melanoma 71.9% | LOX IMVI melanoma 92.3% | SK-MEL-28 melanoma 92.1% | SK-MEL-2 melanoma 103% | EKVX NSCLC 94.6% | SN12C renal 90.2% | UO-31 renal 82.8% | TK-10 renal 99.9% | ACHN renal 98.1% | CAKI-1 renal 66.3% | A498 renal 89% | CCRF-CEM leukemia 54.2% | MOLT-4 leukemia 66.1%
